Data reported in PubChem BioAssay AID1861 (The Scripps Research Institute Molecular Screening Center, 2009).
Among all 290,000 compounds or so, about 3,100 (1.1%) were called active. The sample holds actives, similar compounds and a random draw of the others, so the mix is not that of the screen. No stated cut-off is given here; in the data, active means inhibition above about 16% (passing the limit was not always enough); inactive means the rest.

molecular target: Neuropeptides B/W receptor type 1 (Homo sapiens) (UniProt P48145); experiment: GPR7 receptor antagonists, primary screen, cell-based, fluorescence, single concentration (AID 1861); details: GPR7-expressing cells, fluorescence antagonist assay; at 4.4 µM; active compounds read high;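 further: cells stimulated with the agonist NPW; 0% = agonist with vehicle and 100% = vehicle without agonist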
Sequence (P48145 whole entry, looked up): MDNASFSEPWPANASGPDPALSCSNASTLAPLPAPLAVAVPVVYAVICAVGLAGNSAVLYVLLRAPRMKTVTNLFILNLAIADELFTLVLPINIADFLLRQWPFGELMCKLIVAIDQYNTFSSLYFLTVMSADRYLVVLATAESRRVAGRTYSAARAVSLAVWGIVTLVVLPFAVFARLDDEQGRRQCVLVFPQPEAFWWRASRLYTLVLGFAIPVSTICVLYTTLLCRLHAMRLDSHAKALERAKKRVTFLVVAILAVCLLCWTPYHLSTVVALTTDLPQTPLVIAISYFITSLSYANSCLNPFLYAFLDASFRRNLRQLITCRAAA

inhibition, inactive:
CC(=O)N1c2ccc(S(=O)(=O)N3CCC(C(=O)NCc4ccc(F)cc4)CC3)cc2CC1C (centres undefined) -4.2%
Cc1nn(C)cc1S(=O)(=O)N1CCN(c2ccc(F)cc2)CC1 -4.94%
Cc1ccc(S(=O)(=O)N2CCN(c3ccccc3)CC2)cc1C 0.58%
COCCn1nnnc1C(c1cc2ccc(OC)cc2[nH]c1=O)N1CCc2ccccc2C1 (centres undefined) 17.6%
Cc1cccc(NC(=O)COC(=O)CCc2ccccc2)c1C -16.3%
COc1cccc2[nH]c(C(=O)NCCc3ccccc3)cc12 -9.64%
O=C(C[n+]1ccccc1)N/N=C/c1ccc(O)cc1 -1.15%
COc1ccc(CCNS(=O)(=O)c2cc3c(cc2C)NC(=O)CO3)cc1OC -11.3%
COc1ccccc1OCCOc1ccc(/C=C2\C(=N)N3N=C(C)SC3=NC2=O)cc1 21%
CCn1c(SCC(=O)Nc2ccc3c(c2)OCCO3)nnc1-c1ccncc1 -4.19%
Cc1cc(N/N=C\c2ccc(Br)cc2)nc(-n2nc(C)cc2C)n1 -2.3%
CCc1ccc(N2CC(C(=O)N3CCCCCC3)CC2=O)cc1 (centres undefined) -4.17%
Cn1cc(CNC(=O)c2ccc(OC3CCN(Cc4ccccn4)CC3)cc2)cn1 -5.98%
OCCN(Cc1ccccc1)Cc1ccc(Cl)cc1 -3.11%
O=C(O)c1ccc(OCC2CCCO2)cc1 (centres undefined) -9.77%
CCc1ccc(NC(=O)Cn2nnc(C(=O)NCc3ccc(OC)cc3)c2N)cc1 -9.93%
COc1ccc(S(=O)(=O)n2cnc3ccccc32)c(C)c1 -5.76%
COCCNC(=O)c1ccc2c(c1)ncn2-c1ccc(C)c(Cl)c1 0.48%
CC(CCc1ccccc1)NC(=O)COC(=O)c1ccc(F)cc1 (centres undefined) -18.2%
CS(=O)(=O)Nc1ccc(C2=NN(S(C)(=O)=O)C(c3cccs3)C2)cc1 (centres undefined) -8.38%
Cc1ccc(N(CC(=O)Nc2cccc(N(C)S(C)(=O)=O)c2)S(C)(=O)=O)cc1 -0.43%
CCOC(=O)Cn1c(CN(Cc2ccccc2)Cc2ccccc2)nc2c1c(=O)[nH]c(=O)n2C -9.45%
COc1ccc2c(c1)c(C(=O)N/N=C/c1cccs1)c(C)n2C -1.8%
CC(=O)Nc1ccc(CN2CCC(Oc3ccc(C(=O)N4CCCC4)cc3)CC2)cc1 -2.18%
Cc1ccc2[nH]c3c(c2c1)CN(C(=O)CN1CCN(c2ccccc2)CC1)CC3 3.49%
Cc1c(CN2CCC(n3nccc3NC(=O)CCc3ccccc3)CC2)cnn1C 0.34%
CN(C)/C=N/c1cc(=O)n(C)c(=O)n1CC1CC1 -1.62%
Cc1nn(-c2ccccc2)c2c1c(C)c(CCC(=O)NCC1CCCO1)c(=O)n2C (centres undefined) -15.7%
O=C1CCC([N+](=O)[O-])C(c2ccccc2Br)N1 (centres undefined) -13.4%
COc1ccc(NC(=O)C2C3CCC(O3)C2C(=O)O)cc1OC (centres undefined) -10.2%
Cc1nonc1C1CCCN1C(=O)c1cc(COc2cccc(C(F)(F)F)c2)on1 (centres undefined) -2.6%
Cc1cc2nc(SCCN3CCOCC3)[nH]c2cc1C 3.59%
Cc1cccc(NC(=O)c2nc(S(=O)(=O)Cc3ccccc3)ncc2Cl)c1 9.7%
Cc1ccnc(N2C(=O)c3ccccc3C2Nc2ccc3c(c2)OCCO3)c1 (centres undefined) -8.69%
COc1ccc(CCNC(=O)C(=O)NCC2OCCN2S(=O)(=O)c2cccs2)cc1OC (centres undefined) -18.7%
Nc1cccc2c1C(=O)N(Cc1nnc(-c3ccccc3Br)o1)C2=O -16%
Cc1ccc(NC(=O)C2CC(c3ccc(F)cc3)=NO2)cc1 (centres undefined) -5.41%
COc1cccc(CNS(=O)(=O)c2csc(C(N)=O)c2)c1 -3.2%
N#Cc1ccccc1NC(=O)c1ccc2c(c1)OCO2 -3.22%
Cc1cc(C)cc(OCC(=O)NC(C)c2ccccc2)c1 (centres undefined) -3.54%
Nc1nnn(CC(=O)N/N=C/c2ccc(O)cc2)n1 5.08%
CCc1ccc(S(=O)(=O)Nc2cc3c(cc2N2CCCCC2)n(C)c(=O)c(=O)n3C)cc1 4.78%
O=C(NCc1ccc2c(c1)OCO2)c1cc(F)c(F)cc1Cl -4.33%
O=C(Nc1nc2ccc([N+](=O)[O-])cc2s1)c1ccc(S(=O)(=O)N2CCCc3ccccc32)cc1 -16.1%
CCOC(=O)C1(Cc2ccccc2C(F)(F)F)CCN(C(=O)c2cc(C)n(C)n2)CC1 -2.9%
CCOCCCNC(=O)c1ccc(CS(=O)(=O)c2cccc(C(F)(F)F)c2)o1 6.51%
CC(C(=O)NC1CCS(=O)(=O)C1)N1C(=O)/C(=C/c2ccc(Cl)cc2)SC1=S (centres undefined) 14.5%

inhibition, active:
O=C(CN1C(=O)/C(=C/c2ccccc2F)Sc2ccccc21)NCc1cccnc1 40.7%
COc1ccc(CC(=O)Nc2cc(S(=O)(=O)N3CCCCC3)ccc2N2CCN(C)CC2)cc1 19.6%
Cc1ccccc1CN1C[C@@H]2C[C@@H](c3cn(C)nc3-c3ccccc3)N3CCC[C@@]23C1=O 25.5%
O=C(CCCN1CCc2[nH]c3ccc(F)cc3c2C1)c1ccc(F)cc1 33.9%
N#CC1=C(SCc2ccc(C#N)cc2)N=C(N)C(c2nc(-c3ccccc3)cs2)C12CCCCC2 (centres undefined) 28.4%
Cc1ccc(NC(=S)N(CCCN2CCC(C)CC2)Cc2ccco2)cc1 26.8%
COc1ccc(N=C2SC(C(=O)Nc3ccc(F)cc3)CC(=O)N2C)cc1 (centres undefined) 26.4%
O=C(COc1ccccc1)NCc1ccc2c(c1)OCO2 26%
Clc1ccc(C2CC(c3cccs3)n3ncnc3N2)cc1Cl (centres undefined) 24.9%
Cc1cc(Cl)ccc1OCCCC(=O)Nc1cccc(-n2cnnn2)c1 37.4%
O=C(CN1CCN(C(=S)NC2CCCC2)CC1)Nc1ccc(Oc2ccccc2)cc1 22.4%
CCN1/C(=C\c2ccc3ccccc3[n+]2CC)Sc2cc(C)ccc21 34.1%
